# Assay results published in PubChem BioAssay (EPA / NIEHS).
# Results filed as inconclusive are left out. Calls of active or inactive are those of the source. How the source made its calls, unless noted: active means hit-call score of the fitted dose curve at least 0.9, where 1 is the maximum; inactive means score below 0.9.
# How the values were obtained:
# [1] = molecular target: CCAAT/enhancer-binding protein beta (Homo sapiens) (UniProt P17676); assay: ATG_C_EBP_CIS: Attagene CIS-FACTORIAL HepG2 Assay for human CCAAT/Enhancer Binding Protein (C/EBP) beta (AID 2282927); details: HepG2 Attagene cis-factorial transcription factor reporter; actives raise or lower the signal
# CCAAT/enhancer-binding protein beta (Homo sapiens), sequence (P17676 whole entry, looked up): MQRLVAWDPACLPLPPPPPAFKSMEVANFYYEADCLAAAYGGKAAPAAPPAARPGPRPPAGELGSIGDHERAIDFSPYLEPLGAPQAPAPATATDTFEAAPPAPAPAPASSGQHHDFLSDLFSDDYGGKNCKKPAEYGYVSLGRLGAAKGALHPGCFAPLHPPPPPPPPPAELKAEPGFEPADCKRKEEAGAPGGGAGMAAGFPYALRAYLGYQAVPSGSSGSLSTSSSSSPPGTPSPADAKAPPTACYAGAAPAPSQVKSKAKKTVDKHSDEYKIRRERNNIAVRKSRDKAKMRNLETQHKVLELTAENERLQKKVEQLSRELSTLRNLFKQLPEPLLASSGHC
# In short: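 Transiently transfected HepG2 (MRTU library, endogenous TF-driven promoters); 24 h dosing; total RNA → oligo(dT) RT → PCR → 6-FAM primer extension → HpaI digest → CE; fit bidirectionally vs DMSO.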
# [2] = molecular target: Hypoxia-inducible factor 1-alpha (Homo sapiens) (UniProt Q16665); assay: ATG_HIF1a_CIS: Attagene CIS-FACTORIAL HepG2 Assay for human Hypoxia Inducible Factor 1 (HIF1A) (AID 2282951); details: HepG2 Attagene cis-factorial HIF1a reporter transcription; actives raise or lower the signal
# In short: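 HepG2 cells transiently transfected with multiple cis-regulated reporter transcription units measure endogenous transcription factor activity. After 24 h exposure, reporter mRNA is quantified by RT-PCR with 6-FAM labelling, HpaI digestion and capillary electrophoresis. Bidirectional fitting against DMSO.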
# [3] = molecular target: Hepatocyte nuclear factor 6 (Homo sapiens) (UniProt Q9UBC0); assay: ATG_HNF6_CIS: Attagene CIS-FACTORIAL HepG2 Assay for human Hepatocyte Nuclear Factor 6 (HNF6) (AID 2282952); details: HepG2 Attagene cis-factorial HNF6 reporter transcription; actives raise or lower the signal
# Hepatocyte nuclear factor 6 (Homo sapiens), sequence (Q9UBC0 whole entry, looked up, the tested form may be a part): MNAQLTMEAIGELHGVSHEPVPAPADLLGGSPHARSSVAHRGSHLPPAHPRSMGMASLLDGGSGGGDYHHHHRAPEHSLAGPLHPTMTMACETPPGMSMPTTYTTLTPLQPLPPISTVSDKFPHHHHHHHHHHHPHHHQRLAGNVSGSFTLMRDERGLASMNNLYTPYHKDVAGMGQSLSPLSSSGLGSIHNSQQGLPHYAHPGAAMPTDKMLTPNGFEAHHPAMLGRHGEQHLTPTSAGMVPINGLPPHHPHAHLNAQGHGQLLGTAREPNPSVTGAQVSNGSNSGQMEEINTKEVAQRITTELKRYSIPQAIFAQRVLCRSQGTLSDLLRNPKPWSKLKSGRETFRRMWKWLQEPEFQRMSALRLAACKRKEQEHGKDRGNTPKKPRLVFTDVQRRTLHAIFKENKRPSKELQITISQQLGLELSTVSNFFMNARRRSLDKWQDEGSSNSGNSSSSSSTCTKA
# In short: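 Twenty-four-hour chemical treatment of reporter-transfected HepG2 cells precedes RNA isolation, DNase-treated reverse transcription and PCR of reporter sequences. Labelled fragments are sized by capillary electrophoresis and fitted bidirectionally versus DMSO.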
# [4] = molecular target: Heat shock factor protein 1 (Homo sapiens) (UniProt Q00613); assay: ATG_HSE_CIS: Attagene CIS-FACTORIAL HepG2 Assay for human Heat Shock Transcription Factor 1 (HSE) (AID 2282953); details: HepG2 HSE cis-reporter, Attagene RNA transcription; actives raise or lower the signal
# Heat shock factor protein 1 (Homo sapiens), sequence (Q00613 whole entry, looked up, the tested form may be a part): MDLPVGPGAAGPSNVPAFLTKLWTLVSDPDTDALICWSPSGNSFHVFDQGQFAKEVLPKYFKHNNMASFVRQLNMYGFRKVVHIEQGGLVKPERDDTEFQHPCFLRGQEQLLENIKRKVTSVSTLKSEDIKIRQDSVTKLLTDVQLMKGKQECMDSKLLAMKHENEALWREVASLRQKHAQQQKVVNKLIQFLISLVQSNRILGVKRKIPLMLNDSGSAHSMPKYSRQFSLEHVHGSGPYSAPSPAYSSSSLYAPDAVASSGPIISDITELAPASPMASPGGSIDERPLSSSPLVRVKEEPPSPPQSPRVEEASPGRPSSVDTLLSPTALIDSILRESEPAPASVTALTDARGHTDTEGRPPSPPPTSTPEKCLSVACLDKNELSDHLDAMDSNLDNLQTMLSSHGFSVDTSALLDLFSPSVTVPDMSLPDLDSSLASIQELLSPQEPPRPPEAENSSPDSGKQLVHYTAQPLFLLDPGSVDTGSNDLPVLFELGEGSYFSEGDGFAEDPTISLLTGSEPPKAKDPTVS
# In short: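 Read-out: fluorescence of reporter-specific RT-PCR fragments separated by capillary electrophoresis. HepG2 carrying transfected cis-element reporter units; 24 h dosing; activity fitted in both directions relative to DMSO baseline.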
# [5] = ATG_PXRE_CIS: Attagene CIS-FACTORIAL HepG2 Assay for human Pregnane X Receptor Element (PXRE) (AID 2282957); details: HepG2 Attagene CIS-FACTORIAL PXRE reporter, mRNA; actives raise or lower the signal
# In short: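 Bidirectional activity, baselined to DMSO, derived from reporter mRNA fluorescence (RT-PCR plus capillary electrophoresis) in HepG2 cells bearing cis-promoter reporter units, 24 h exposure.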
# [6] = ATG_Sox_CIS: Attagene CIS-FACTORIAL HepG2 Assay for human SRY-box transcription factor (SOX) (AID 2282960); details: HepG2 Attagene cis-factorial SOX reporter, mRNA; actives raise or lower the signal
# In short: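 HepG2 cells transiently transfected with multiple cis-regulated reporter units, then dosed for 24 h. Reporter mRNA quantified by RT-PCR, fluorescent labelling, HpaI digestion and capillary electrophoresis; bidirectional fit versus DMSO.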
# [7] = molecular target: Signal transducer and activator of transcription 3 (Homo sapiens) (UniProt P40763); assay: ATG_STAT3_CIS: Attagene CIS-FACTORIAL HepG2 Assay for human Signal Transducer and Activator of Transcription 3 (STAT3) (AID 2282963); details: HepG2, Attagene cis-factorial STAT3 reporter transcription; actives raise or lower the signal
# Signal transducer and activator of transcription 3 (Homo sapiens), sequence (P40763 whole entry, looked up, the tested form may be a part): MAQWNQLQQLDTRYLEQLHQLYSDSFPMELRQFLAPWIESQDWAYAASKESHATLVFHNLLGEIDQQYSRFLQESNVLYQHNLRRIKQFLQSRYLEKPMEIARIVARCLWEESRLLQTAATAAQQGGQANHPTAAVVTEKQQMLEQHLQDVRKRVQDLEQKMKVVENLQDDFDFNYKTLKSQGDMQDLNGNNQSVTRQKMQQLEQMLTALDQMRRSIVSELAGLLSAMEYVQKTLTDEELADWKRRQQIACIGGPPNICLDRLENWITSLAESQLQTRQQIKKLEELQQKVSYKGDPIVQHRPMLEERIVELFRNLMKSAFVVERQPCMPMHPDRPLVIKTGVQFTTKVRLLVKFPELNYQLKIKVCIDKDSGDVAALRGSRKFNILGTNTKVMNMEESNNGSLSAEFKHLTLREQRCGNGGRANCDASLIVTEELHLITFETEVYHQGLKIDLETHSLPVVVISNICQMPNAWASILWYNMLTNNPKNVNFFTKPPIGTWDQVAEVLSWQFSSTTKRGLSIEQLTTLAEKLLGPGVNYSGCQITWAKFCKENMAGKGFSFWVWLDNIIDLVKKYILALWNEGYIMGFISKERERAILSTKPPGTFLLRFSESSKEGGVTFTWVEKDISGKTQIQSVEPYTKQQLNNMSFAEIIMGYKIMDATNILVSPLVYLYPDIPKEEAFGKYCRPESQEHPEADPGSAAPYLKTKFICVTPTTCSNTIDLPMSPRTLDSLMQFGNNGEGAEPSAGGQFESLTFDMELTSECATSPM
# In short: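 Readout: fluorescent reporter mRNA fragments resolved by capillary electrophoresis. Setup: HepG2 transfected with MRTUs reporting endogenous transcription-factor activity, dosed 24 h. Gain or loss of signal fitted bidirectionally against DMSO control.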
# [8] = ATG_VDRE_CIS: Attagene CIS-FACTORIAL HepG2 Assay for human Vitamin D Receptor Element (VDRE) (AID 2282968); details: HepG2 VDRE cis-reporter transcription, actives raise or lower the signal
# In short: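 Transient MRTU transfection of HepG2, 24 h compound exposure. Readout: reporter transcripts via RT-PCR and capillary electrophoresis, fluorescence. Bidirectional fit vs DMSO.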
# [9] = molecular target: X-box-binding protein 1 (Homo sapiens) (UniProt P17861); assay: ATG_Xbp1_CIS: Attagene CIS-FACTORIAL HepG2 Assay for human X-box Binding Protein 1 (XBP1) (AID 2282972); details: HepG2 XBP1 cis-element reporter, Attagene multiplex; actives raise or lower the signal
# X-box-binding protein 1 (Homo sapiens), sequence (P17861 whole entry, looked up, the tested form may be a part): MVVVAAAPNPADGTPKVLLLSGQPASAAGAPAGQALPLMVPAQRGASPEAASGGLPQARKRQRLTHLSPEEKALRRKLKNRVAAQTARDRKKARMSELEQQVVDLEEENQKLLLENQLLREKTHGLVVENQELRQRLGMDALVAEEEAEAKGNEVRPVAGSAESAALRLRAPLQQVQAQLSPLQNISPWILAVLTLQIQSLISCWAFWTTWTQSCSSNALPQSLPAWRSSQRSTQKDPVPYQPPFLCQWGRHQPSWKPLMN
# In short: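 Read-out: fluorescent reporter mRNA fragments resolved by capillary electrophoresis after RT-PCR. Human HepG2 liver cells carried transfected cis-promoter reporter units and were exposed to chemicals for 24 hours. Gain or loss of signal fitted relative to DMSO baseline.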
# [10] = ATG_M_06_TRANS: Attagene TRANS-FACTORIAL HepG2 Assay for M06 Transcription Factor (Internal Marker) (AID 2282983; active means hit-call score of the fitted dose curve at least 0.9, where 1 is the maximum); details: HepG2 Attagene TRANS M06 internal marker reporter
# In short: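 Multi-reporter-transfected HepG2, 24 h treatment; reporter transcripts quantified via RT-PCR, primer-extension labelling and CE. DMSO-normalized gain-of-signal fit.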
# [11] = ATG_NFI_CIS: Attagene CIS-FACTORIAL HepG2 Assay for human Nuclear Factor I (NFI) (AID 2282989); details: HepG2 cis-regulatory reporter, NFI response element transcription; actives raise or lower the signal
# In short: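 Read-out: reporter mRNA via RT-PCR plus capillary electrophoresis with fluorescence detection. Transiently transfected HepG2 (endogenous TF activity on cis promoters), 24 h compound exposure; gain or loss of signal fitted against DMSO.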
# [12] = ATG_NRF2_ARE_CIS: Attagene CIS-FACTORIAL HepG2 Assay for human Nuclear Factor Erythroid 2 Related Factor 2 (NFR2) response to Antioxidant Response Elements (ARE) (AID 2282992); details: HepG2 Attagene ARE/NRF2 reporter, transcription factor activity; actives raise or lower the signal;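 on AC50: reporter mRNA level measured by RT-PCR and capillary electrophoresis fluorescence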
# In short: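 Readout: reporter mRNA quantified by RT-PCR plus FAM-labelled primer extension, HpaI digestion and capillary electrophoresis, 24 h after dosing transfected HepG2 cells. Gain or loss of signal is fitted bidirectionally against DMSO baseline.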
# [13] = molecular target: Cellular tumor antigen p53 (Homo sapiens) (UniProt P04637); assay: ATG_p53_CIS: Attagene CIS-FACTORIAL HepG2 Assay for human p53 Transcription Factor (AID 2282994); details: HepG2 p53 cis-element reporter, Attagene mRNA; actives raise or lower the signal
# Cellular tumor antigen p53 (Homo sapiens), sequence (P04637 whole entry, looked up): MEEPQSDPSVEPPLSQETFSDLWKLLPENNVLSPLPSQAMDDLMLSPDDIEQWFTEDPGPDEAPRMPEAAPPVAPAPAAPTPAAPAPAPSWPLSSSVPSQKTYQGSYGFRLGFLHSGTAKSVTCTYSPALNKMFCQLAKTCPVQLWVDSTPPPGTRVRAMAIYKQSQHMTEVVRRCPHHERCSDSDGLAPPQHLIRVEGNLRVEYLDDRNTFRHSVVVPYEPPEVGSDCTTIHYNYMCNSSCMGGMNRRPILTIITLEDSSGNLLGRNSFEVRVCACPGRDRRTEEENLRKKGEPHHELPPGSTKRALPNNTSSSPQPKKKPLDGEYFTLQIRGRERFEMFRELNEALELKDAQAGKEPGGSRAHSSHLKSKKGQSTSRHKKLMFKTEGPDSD
# In short: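 Read-out: reporter mRNA by RT-PCR plus capillary electrophoresis with fluorescence detection. Human HepG2 liver cells carried transfected multi-reporter cis-element constructs, dosed 24 h. Gain or loss of signal fitted bidirectionally against DMSO control.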
# [14] = molecular target: Cellular tumor antigen p53 (Homo sapiens) (UniProt P04637); assay: TOX21_p53_BLA_p2_ratio: Tox21 HCT-116 p53 Agonism Beta-lactamase Assay, Ratio, Phase 2 (AID 2283592; active means hit-call score of the fitted dose curve at least 0.9, where 1 is the maximum)
# In short: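 DMSO-normalized, positive-direction endpoint derived from the 460 nm/530 nm FRET ratio in HCT116 p53 beta-lactamase reporter cells exposed 16 h at 37C and loaded with CCF4-AM for 2 h.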
# [15] = molecular target: Transcription factor E2F1 (Homo sapiens) (UniProt Q01094); assay: ATG_E2F_CIS: Attagene CIS-FACTORIAL HepG2 Assay for human E2F Transcription Factor 1 (AID 2282935); details: HepG2 Attagene cis-reporter, E2F reporter RNA transcripts; actives raise or lower the signal
# In short: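 Transient MRTU transfection of HepG2; 24 h compound exposure; RNA → oligo(dT) RT → PCR → FAM label → HpaI cut → CE fluorescence. Gain/loss of signal fit against DMSO.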
# [16] = ATG_GATA_CIS: Attagene CIS-FACTORIAL HepG2 Assay for human GATA Binding Protein (AID 2282944); details: HepG2 GATA cis-element reporter, Attagene multiplex mRNA; actives raise or lower the signal
# In short: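 Read-out: fluorescent reporter mRNA fragments resolved by capillary electrophoresis after RT-PCR. Human liver HepG2 cells carried transiently transfected cis-regulated reporter constructs; chemicals incubated 24 h; gain or loss of signal fitted relative to DMSO.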
# [17] = molecular target: Transcription factor Sp1 (Homo sapiens) (UniProt P08047); assay: ATG_Sp1_CIS: Attagene CIS-FACTORIAL HepG2 Assay for human Specificity Protein 1 (Sp1) (AID 2282961); details: HepG2 Sp1 cis-reporter transcription, actives raise or lower the signal
# Transcription factor Sp1 (Homo sapiens), sequence (P08047 whole entry, looked up): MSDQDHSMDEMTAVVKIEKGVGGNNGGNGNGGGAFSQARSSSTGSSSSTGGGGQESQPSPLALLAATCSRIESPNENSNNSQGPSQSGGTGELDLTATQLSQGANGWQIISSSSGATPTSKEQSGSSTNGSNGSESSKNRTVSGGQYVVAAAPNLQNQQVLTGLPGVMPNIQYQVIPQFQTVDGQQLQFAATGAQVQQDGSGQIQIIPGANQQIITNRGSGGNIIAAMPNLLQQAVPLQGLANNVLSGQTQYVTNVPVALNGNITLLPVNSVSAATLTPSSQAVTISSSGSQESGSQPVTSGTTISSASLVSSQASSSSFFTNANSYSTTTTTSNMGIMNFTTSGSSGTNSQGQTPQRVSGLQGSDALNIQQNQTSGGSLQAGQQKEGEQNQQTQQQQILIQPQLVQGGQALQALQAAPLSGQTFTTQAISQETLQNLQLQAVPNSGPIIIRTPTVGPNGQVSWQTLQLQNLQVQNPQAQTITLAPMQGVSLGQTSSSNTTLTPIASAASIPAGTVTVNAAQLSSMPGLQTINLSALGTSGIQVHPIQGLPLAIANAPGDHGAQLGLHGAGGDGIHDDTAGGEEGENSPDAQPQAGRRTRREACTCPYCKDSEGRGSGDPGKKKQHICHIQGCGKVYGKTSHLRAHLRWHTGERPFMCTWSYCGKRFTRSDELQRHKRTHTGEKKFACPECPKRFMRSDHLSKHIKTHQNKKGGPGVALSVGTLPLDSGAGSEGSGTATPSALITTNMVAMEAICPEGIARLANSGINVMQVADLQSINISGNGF
# In short: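 HepG2 cells transiently transfected with multiplexed cis-regulated reporter constructs, chemical exposure 24 h. Reporter mRNA quantified by RT-PCR with capillary electrophoresis; bidirectional fit relative to DMSO.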
# [18] = ATG_TAL_CIS: Attagene CIS-FACTORIAL HepG2 Assay for human TAL Basal Promoter (AID 2282966); details: HepG2 Attagene cis-factorial TAL promoter reporter; actives raise or lower the signal;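 further: background control endpoint measuring basal TAL promoter reporter mRNA not a specific factor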
# In short: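 Human hepatoma HepG2 cells, transfected with promoter-regulated reporter units, were treated 24 h. Reporter transcript levels, measured through RT-PCR and capillary electrophoresis, were fitted for gain or loss relative to DMSO.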
# [19] = molecular target: Transcriptional activator Myb (Homo sapiens) (UniProt P10242); assay: ATG_Myb_CIS: Attagene CIS-FACTORIAL HepG2 Assay for human Myeloblastosis (Myb) Proto-Oncogene Transcription Factor (AID 2282986); details: HepG2 Attagene CIS-FACTORIAL Myb reporter transcription; actives raise or lower the signal
# Transcriptional activator Myb (Homo sapiens), sequence (P10242 whole entry, looked up): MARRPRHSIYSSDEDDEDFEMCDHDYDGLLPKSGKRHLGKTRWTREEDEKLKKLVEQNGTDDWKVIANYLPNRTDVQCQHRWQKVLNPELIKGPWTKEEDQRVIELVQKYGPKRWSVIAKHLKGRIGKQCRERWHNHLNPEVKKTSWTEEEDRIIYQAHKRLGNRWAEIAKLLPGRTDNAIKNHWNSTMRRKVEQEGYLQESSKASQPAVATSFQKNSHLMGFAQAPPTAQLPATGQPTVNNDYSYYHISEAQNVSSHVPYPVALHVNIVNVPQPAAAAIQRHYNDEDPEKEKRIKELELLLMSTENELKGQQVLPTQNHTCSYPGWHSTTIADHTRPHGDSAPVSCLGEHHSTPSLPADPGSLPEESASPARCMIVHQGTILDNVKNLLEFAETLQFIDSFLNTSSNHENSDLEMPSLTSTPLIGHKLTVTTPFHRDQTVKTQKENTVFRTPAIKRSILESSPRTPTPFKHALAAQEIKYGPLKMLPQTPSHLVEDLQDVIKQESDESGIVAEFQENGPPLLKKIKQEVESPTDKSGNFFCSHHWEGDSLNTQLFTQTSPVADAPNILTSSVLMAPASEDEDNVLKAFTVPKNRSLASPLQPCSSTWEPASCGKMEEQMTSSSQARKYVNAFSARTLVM
# In short: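 Transiently transfected HepG2 cells carrying a multiplexed cis-promoter reporter set report endogenous Myb activity after 24 h compound exposure. Reporter mRNA is read by RT-PCR with capillary electrophoresis of fluorescent products, fitted bidirectionally against DMSO.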
# [20] = molecular target: Myc proto-oncogene protein (Homo sapiens) (UniProt P01106); assay: ATG_Myc_CIS: Attagene CIS-FACTORIAL HepG2 Assay for human Myelocytomatosis (Myc) Proto-Oncogene Transcription Factor (AID 2282990); details: HepG2, Attagene cis-reporter transcription factor activity; actives raise or lower the signal
# Myc proto-oncogene protein (Homo sapiens), sequence (P01106 whole entry, looked up, the tested form may be a part): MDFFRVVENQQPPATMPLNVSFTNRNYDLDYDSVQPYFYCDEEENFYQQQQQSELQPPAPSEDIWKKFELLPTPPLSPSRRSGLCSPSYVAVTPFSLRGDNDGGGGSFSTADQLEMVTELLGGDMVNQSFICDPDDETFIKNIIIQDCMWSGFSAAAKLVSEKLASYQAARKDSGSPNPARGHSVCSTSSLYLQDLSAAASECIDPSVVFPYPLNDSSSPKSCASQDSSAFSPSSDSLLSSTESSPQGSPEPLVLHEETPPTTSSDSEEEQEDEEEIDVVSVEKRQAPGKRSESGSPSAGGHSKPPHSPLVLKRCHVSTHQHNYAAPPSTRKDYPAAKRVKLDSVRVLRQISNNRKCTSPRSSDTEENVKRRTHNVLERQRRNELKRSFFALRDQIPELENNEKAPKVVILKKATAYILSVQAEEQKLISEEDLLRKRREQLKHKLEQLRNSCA
# In short: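 Read-out: fluorescent reporter mRNA fragments resolved by capillary electrophoresis after RT-PCR. Human HepG2 liver cells carried transfected cis-element reporter units and were dosed for 24 h. Gain or loss of signal fitted relative to DMSO baseline.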
compound,measurement,setting,value
c1ccc2c(c1)Oc1ccccc1S2,outcome,[1],inactive
same,outcome,[2],inactive
same,outcome,[3],inactive
same,outcome,[4],inactive
same,outcome,[5],inactive
same,outcome,[6],inactive
same,outcome,[7],inactive
same,outcome,[8],inactive
same,outcome,[9],inactive
same,outcome,[10],inactive
same,AC50,[11],140 µM (active)
same,AC50,[12],146 µM (active)
same,outcome,[13],inactive
same,outcome,[14],inactive
CC(C)CC(=O)O,outcome,[15],inactive
same,outcome,[16],inactive
same,outcome,[2],inactive
same,outcome,[3],inactive
same,outcome,[4],inactive
same,outcome,[5],inactive
same,outcome,[6],inactive
same,outcome,[17],inactive
same,outcome,[7],inactive
same,outcome,[18],inactive
same,outcome,[8],inactive
same,outcome,[10],inactive
same,outcome,[19],inactive
same,outcome,[11],inactive
same,outcome,[20],inactive
same,outcome,[12],inactive
same,outcome,[13],inactive
same,outcome,[14],inactive
C[C@H]1C[C@H]2[C@@H]3CCC4=CC(=O)C=C[C@]4(C)[C@@]3(F)[C@@H](O)C[C@]2(C)[C@@]1(O)C(=O)CO,outcome,[1],inactive
same,outcome,[16],inactive
same,outcome,[3],inactive
same,outcome,[4],inactive
same,AC50,[5],9.62 µM (active)
same,outcome,[6],inactive
same,outcome,[17],inactive
same,outcome,[18],inactive
same,AC50,[9],158 µM (active)
same,outcome,[10],inactive
same,AC50,[19],180 µM (active)
same,outcome,[11],inactive
same,outcome,[20],inactive
same,AC50,[12],100 µM (active)
same,AC50,[13],39.4 µM (active)
same,outcome,[14],inactive
